{
  "source": "PubChem BioAssay (NCATS)",
  "note": "Where “and” joins values, the source holds several entries; their conditions need not be identical. Identical values can stand only once. Records with an inconclusive call do not appear. Values without a mark were called inactive. Calls come from the whole dose curve; as a rule, active = well fitted cell-killing curve with a large enough effect; inconclusive = small, poorly fitted or top-dose-only effect, or effect the other way; inactive = flat fitted curve, though single readings scatter. % is set by controls: 0 for no effect and ±100 for the full control effect.",
  "data": [
    {"experiment": "qHTS assay for cell viability of HEK293 cells (AID 743288); note: nearly all actives have a fitted effect of over 50% in size", "settings": "ATP luminescence (CellTiter-Glo), 18 h, stronger effect = lower value", "excerpt": "National Center for Advancing Translational Sciences [NCATS]\nNIH Chemical Genomics Center [NCGC]\nU.S. Environmental Protection Agency [EPA]\nNational Institutes of Environmental Health Sciences [NIEHS]\nNational Toxicology Program [NTP]\nU.S. Food and Drug Administration [FDA]\nThe CellTiter-Glo Luminescent Cell Viability Assay (Promega, Madison, WI) is a homogeneous method to determine the number of viable cells in culture based on quantitation of the ATP present, which signals the presence of metabolically active cells. This cell viability assay was used to screen environmental chemicals in the Hek293 cell line.\nTox21 Assay Protocol Summary:\nCell viability after compound treatment was measured using a luciferase-coupled ATP quantitation assay (CellTiter-Glo viability assay, Promega, Madison, WI) in parental HEK293 cells. Total intracellular ATP content corresponds to the number of metabolically competent cells after compound treatment. The cells were dispensed at 2,000 cells/5 uL/well in 1,536-well white/solid bottom assay plates using a Flying Reagent Dispenser (Aurora Discovery, San Diego, CA). The cells were incubated a minimum of 5 h at 37 C, followed by the addition of 23 nL of compounds dissolved in DMSO, positive controls or DMSO only using a pintool work station (Kalypsys, San Diego, CA). The assay plates were incubated for 18 h at 37 C, followed by the addition of 5 uL/well of CellTiter-Glo reagent. After 30 min incubation at room temperature, the luminescence intensity of the plates was measured using a ViewLux plate reader (PerkinElmer, Shelton, CT).", "values": [
      {"smiles": "ON=C1CCCCC1", "max response": "1.04%"},
      {"smiles": "Cc1ccc(S(=O)(=O)NC2CCCCC2)cc1", "max response": "-5.72%"},
      {"smiles": "CCC1CO1", "note": "(stereo not given)", "max response": "4.98%"},
      {"smiles": "CCCCCCO", "max response": "3.47%"},
      {"smiles": "CC(C)N(C)C", "max response": "6.47%"},
      {"smiles": "Nc1cccc(N)c1", "max response": "5.39%"},
      {"smiles": "Cc1cccc(C)c1O", "max response": "0.15%"},
      {"smiles": "FC(F)(F)c1cccc(Cl)c1", "max response": "-5.31%"},
      {"smiles": "O=[N+]([O-])c1ccccc1CCO", "max response": "-3.96%"},
      {"smiles": "C=CCOC(=O)CCCCCCCC", "max response": "-7.54%"},
      {"smiles": "Cc1c(C(=O)O)cccc1[N+](=O)[O-]", "max response": "6.06%"},
      {"smiles": "CCC(C)(C)C(=O)O", "max response": "-3.48%"},
      {"smiles": "NC(=O)NC(N)=O", "max response": "-4.97%"},
      {"smiles": "ClC/C=C/CCl", "max response": "4.84%"},
      {"smiles": "C=CCOC(=O)COCCC(C)C", "max response": "-0.0294%"},
      {"smiles": "CC(C)N=C=NC(C)C", "max response": "3.11%"},
      {"smiles": "CCCCCCC=O", "max response": "5.62%"},
      {"smiles": "CCOc1ccccc1N", "max response": "0.362%"},
      {"smiles": "Cc1ccc2ccccc2c1[N+](=O)[O-]", "max response": "1.17%"},
      {"smiles": "CC(=O)CC(C)C", "max response": "-6.25%"},
      {"smiles": "COC(=O)CCCC(=O)OC", "max response": "-4.02%"},
      {"smiles": "CSCCC=O", "max response": "1.22%"},
      {"smiles": "CC(=C/C=C/C(C)=C/C=C/C=C(C)/C=C/C=C(C)/C=C/C(=O)O)/C=C/C(=O)O", "max response": "-2.36%"},
      {"smiles": "CC#N", "max response": "-9.36%"},
      {"smiles": "S=C([S-])NCCNC(=S)[S-].[Zn+2]", "max response": "1.36% and -44.1% and -10.7%"},
      {"smiles": "c1ccc2[nH]cnc2c1", "max response": "3.37%"},
      {"smiles": "OCCO", "max response": "-10.8%"},
      {"smiles": "Nc1cccc(C(F)(F)F)c1", "max response": "-2.53% and -9.98%"},
      {"smiles": "NC=O", "max response": "-0.0358%"},
      {"smiles": "CC(C)(C)c1ccc(OCC2CO2)cc1", "note": "(stereo not given)", "max response": "3.48%"},
      {"smiles": "Cc1cccc(C)c1[N+](=O)[O-]", "max response": "-0.503% and 0.264%"},
      {"smiles": "O=P(O)(OCc1ccccc1)OCc1ccccc1", "max response": "-11.9%"},
      {"smiles": "NC(=O)c1ccccc1[N+](=O)[O-]", "max response": "7.1%"},
      {"smiles": "CC(=O)OC(C)=O", "max response": "3.19%"},
      {"smiles": "Nc1cc(Cl)c([N+](=O)[O-])cc1O", "max response": "-3.32%"},
      {"smiles": "Cc1ccc2ncccc2c1", "max response": "-3.3%"},
      {"smiles": "CN(C)CCCCl", "max response": "7.77%"},
      {"smiles": "O=[N+]([O-])c1ccc2nc[nH]c2c1", "max response": "3.84%"},
      {"smiles": "CCOc1cc(OCC)c(C(C)=O)cc1OCC", "max response": "0.327%"},
      {"smiles": "Cc1c(N)cccc1[N+](=O)[O-]", "max response": "11.6%"}
    ]}
  ]
}
